WRN helicase inh: qHTS for Inhibitors of WRN Helicase; AID 651768, 2012; WRN helicase unwinding, fluorescent forked duplex, kinetic; Potency, µM (series often up to 114 µM), actives largely listed as inhibitors; actives 0.46% (n = 360,000); Bifunctional 3'-5' exonuclease/ATP-dependent helicase WRN (Homo sapiens), Q14191; also: nearly all actives have a fitted effect of over 55% in size
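WRN at 20 nM final was preincubated with compound for 15 min at room temperature; reaction started with 100 nM forked duplex oligonucleotide carrying fluorophore and quencher plus 2 mM ATP (final). Unwinding followed kinetically by red fluorescence (ex 525/em 598 nm).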
PI5P4K alpha inh: qHTS for Inhibitors of phosphatidylinositol 5-phosphate 4-kinase (PI5P4K). Phosphatidylinositol 5-phosphate 4-kinase type-2 alpha (Homo sapiens), P48426. PI5P4Kalpha enzyme, ADP-Glo luminescence, 60 min; stronger effect = lower value. max response, %. actives 1.2% (n = 330,000). AID 652105, 2013; active = max response of -50% or lower; inconclusive = between -30% and -50%; inactive = -30% or higher; also: value at the top dose of about 77 µM
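Luminescence from ADP-Glo served as readout of PI5P4Kalpha activity in a qHTS format. Reaction: enzyme, substrate, compound, ATP at 5 microM final, 60 min at RT.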
FEN1 inh: qHTS Assay for the Inhibitors of Human Flap endonuclease 1 (FEN1); Recombinant FEN1 flap cleavage, fluorescence, 15 min; P39748; actives 0.35% (n = 390,000); Potency, µM (series often up to 114 µM), most hits filed as inhibitors; also: nearly all actives have a fitted effect of over 65% in size
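Reaction started by adding substrate (50 nM final) to 10 nM enzyme after 15 min room-temperature compound preincubation. Reads at 0 and 15 min, with data normalized and fitted to a four-parameter Hill equation.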
APEX1 inh: qHTS Assay for Inhibitors of the Human Apurinic/apyrimidinic Endonuclease 1 (APE1). recombinant APE1, TAMRA/BHQ-2 abasic DNA cleavage fluorescence. Potency, µM (series often up to 65.8 µM), usual class: inhibitors. actives 0.35% (n = 350,000). AID 2517, 2012; also: nearly all actives have a fitted effect of over 55% in size
Target sequence (P27695 whole entry, looked up): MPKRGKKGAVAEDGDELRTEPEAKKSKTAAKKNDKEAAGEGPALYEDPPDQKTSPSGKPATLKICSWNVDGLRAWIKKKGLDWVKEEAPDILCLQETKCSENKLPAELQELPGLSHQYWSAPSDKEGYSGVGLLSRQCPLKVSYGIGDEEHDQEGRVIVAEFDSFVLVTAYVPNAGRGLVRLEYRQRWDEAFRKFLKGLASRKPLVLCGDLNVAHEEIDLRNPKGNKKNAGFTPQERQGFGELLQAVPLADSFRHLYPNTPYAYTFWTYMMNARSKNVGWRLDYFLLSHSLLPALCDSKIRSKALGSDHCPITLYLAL
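Enzyme (0.75 nM final) and test compound are incubated 15 min at room temperature before adding 50 nM quenched THF abasic-site duplex. Cleavage dequenches TAMRA, followed at 525/598 nm over three reads one minute apart.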
BLM helicase inh: qHTS Assay for Inhibitors of Bloom's syndrome helicase (BLM) | Potency, µM (titrated, usually from 56.1 µM), actives largely listed as inhibitors | recombinant BLM DNA unwinding, fluorescence dequenching | RecQ-like DNA helicase BLM (Homo sapiens), P54132 | actives 0.2% (n = 350,000) | AID 2528, 2010; also: nearly all actives have a fitted effect of over 35% in size
RECQ1 inh-1: qHTS Assay for Inhibitors of RecQ-Like Dna Helicase 1 (RECQ1); ATP-dependent DNA helicase Q1 (Homo sapiens), P46063; Potency, µM (doses to about 57.3 µM), actives largely listed as inhibitors; RECQ1 DNA unwinding, red fluorescence kinetic read; actives 0.54% (n = 240,000); also: nearly all actives have a fitted effect of over 30% in size
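RECQ1T1 50 nM; forked duplex (20 bp + 30-nt ss tails) 200 nM, ATP 2 mM final; pH 8.0, 2 mM MgCl2, 2.5 ug/ml poly(dI-dC); 15 min compound preincubation; discontinuous kinetic read over 2 h at RT.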
RECQ1 inh conf: Confirmation qHTS Assay for Inhibitors of RecQ-Like Dna Helicase 1 (RECQ1). actives 28% (n = 610). shares compounds with RECQ1 inh-1. RECQ1 helicase DNA unwinding, fluorescence. Potency, µM (top dose mostly 229 µM), most hits filed as inhibitors; also: nearly all actives have a fitted effect of over 45% in size
ADP FP counter: Counterscreen for RECQ1 Inhibitors: ADP Fluorescence Polarization Displacement Assay | shares compounds with RECQ1 inh-1 | ADP fluorescence polarization displacement counterscreen | Potency, µM (doses to about 228 µM), usual class: inhibitors | actives 27% (n = 530); also: nearly all actives have a fitted effect of over 45% in size
RECQ1 inh-2: Confirmation qHTS Assay for Inhibitors of RecQ-Like Dna Helicase 1 (RECQ1) - Round 2 Cherry Picks. shares compounds with RECQ1 inh-1. recombinant RECQ1 DNA unwinding, red fluorescence. Potency, µM (series often up to 119 µM), most hits filed as inhibitors. actives 15% (n = 1,100). AID 504841, 2011; also: nearly all actives have a fitted effect of over 50% in size
Of the large screens only hits and unclear results are named; the others gave an inactive call (follow-up assays come after a bar, where shown); ! = not confirmed by another sample. In the library only some 1.5% were active in any assay of this set; here they are far more common. Unless noted, calls follow the shape of the dose curve; as a rule, active = well fitted curve in the direction sought with a large enough effect; inconclusive = small, poorly fitted or top-dose-only effect, or another doubt; inactive = no such curve, though single readings can be large; an effect the other way counts as inactive or inconclusive.

Cc1cc(C(=O)COC(=O)c2cc(Cl)ccc2N)c(C)n1Cc1ccco1	none
O=C(CCOc1ccccc1)NO	none (no result: WRN helicase inh, PI5P4K alpha inh, APEX1 inh, BLM helicase inh, RECQ1 inh-1)
COc1ccc(N2CCN(Cc3cccn3-c3nnc(N4CCN(C5CCCCC5)CC4)s3)CC2)cc1	none (no result: WRN helicase inh, PI5P4K alpha inh, APEX1 inh, RECQ1 inh-1)
CC1(C)CCC2=C(O1)c1ccccc1C(=O)C2=O	FEN1 inh inconclusive, RECQ1 inh-1 18µM! (no result: WRN helicase inh, PI5P4K alpha inh, BLM helicase inh) | RECQ1 inh conf inconclusive | ADP FP counter inactive
Cc1cc(C(=O)COC(=O)c2cccn2C)c(C)n1Cc1ccco1	APEX1 inh inconclusive, RECQ1 inh-1 inconclusive | RECQ1 inh-2 inactive
CC1(C)CC(=O)/C(=C(\O)CCCN2C(=O)c3ccccc3C2=O)C(=NCC(=O)O)C1	none | RECQ1 inh conf inactive | ADP FP counter inactive
O=C(COc1ccccc1C(=O)Nc1ccccc1)Nc1cccc(Cl)c1	none (no result: WRN helicase inh, PI5P4K alpha inh, APEX1 inh, BLM helicase inh, RECQ1 inh-1)
O=C(O)c1cc(N/N=C/c2ccc(N3CCOCC3)s2)ccc1Cl	WRN helicase inh inconclusive, PI5P4K alpha inh -56, FEN1 inh inconclusive, APEX1 inh 16µM, RECQ1 inh-1 14µM | RECQ1 inh conf inactive
CN(C)c1ccc(-c2nc(Nc3ccncc3)c3ccccc3n2)cc1	RECQ1 inh-1 inconclusive (no result: WRN helicase inh, PI5P4K alpha inh, FEN1 inh) | RECQ1 inh-2 inconclusive
COc1ccc(CCNC(=O)CCCn2c(=O)c3ccccc3n(Cc3ccccc3)c2=O)cc1OC	none (no result: WRN helicase inh, PI5P4K alpha inh, APEX1 inh, RECQ1 inh-1)
Cc1cc(C)cc(N2C(=O)CN(Cc3sccc3C)C2=S)c1	none
CCCSc1ncc(Cl)c(C(=O)Nc2c(C(=O)c3ccc(C)cc3)oc3ccccc23)n1	none (no result: WRN helicase inh, PI5P4K alpha inh, APEX1 inh, RECQ1 inh-1)
CCn1c(C)c(C)c2cc(C(=O)Nc3cccc(Cl)c3)ccc21	RECQ1 inh-1 7.9µM | RECQ1 inh conf inactive | ADP FP counter inactive | RECQ1 inh-2 inactive
Cc1ccc(Nc2nc(Nc3ccc(Cl)cc3)nc(N3CCOCC3)n2)cc1	none (no result: WRN helicase inh, PI5P4K alpha inh, APEX1 inh, BLM helicase inh, RECQ1 inh-1) | RECQ1 inh conf inactive
Cc1nc2ccc(N=NC3=C(O)CCCC3=O)cc2s1	RECQ1 inh-1 1µM | RECQ1 inh conf inactive | ADP FP counter inactive
CCc1nn2c(=O)cc(COC(=O)c3ccccc3NC(=O)c3cccs3)nc2s1	none (no result: WRN helicase inh, PI5P4K alpha inh, APEX1 inh, RECQ1 inh-1)
CCOCCOC(=O)c1ccc2c(c1)N(Cc1ccccc1C#N)C(=O)c1ccccc1S2(=O)=O	none (no result: WRN helicase inh, PI5P4K alpha inh, APEX1 inh, RECQ1 inh-1)
CCCCC#Cc1ccc(C(=O)NNC(=O)Nc2ccccc2)o1	RECQ1 inh-1 28µM | RECQ1 inh-2 inconclusive
O=C1N/C(=C/c2cccn2-c2ccc(F)cc2)C(=O)N1Cc1ccccc1F	none
COc1ccc(C(=O)Nc2nc(C)cc(C)n2)cc1	RECQ1 inh-1 inconclusive | RECQ1 inh-2 inactive
O=C(Nc1nc(-c2ccccc2)cs1)Nc1ccc(F)cc1F	RECQ1 inh-1 inconclusive | RECQ1 inh-2 inactive

Source: PubChem BioAssay (National Center for Advancing Translational Sciences (NCATS))
